In ChEMBL document CHEMBL1961873, “Compounds: GSK PKIS; Assays: Nanosyn kinase panel” (2012) one finds inhibition data, which are given here for two compounds.

SMILES strings stand for the structures.

For experiment [1], the target named is Protein kinase C gamma type (Homo sapiens) (UniProt P05129). The following applies: at 1 µM.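 Note: each value is an averaged percent inhibition of the enzyme.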
Experiment [2] has as its target T1, Protein kinase C iota type (Homo sapiens) (UniProt P41743).
T1 sequence (whole entry): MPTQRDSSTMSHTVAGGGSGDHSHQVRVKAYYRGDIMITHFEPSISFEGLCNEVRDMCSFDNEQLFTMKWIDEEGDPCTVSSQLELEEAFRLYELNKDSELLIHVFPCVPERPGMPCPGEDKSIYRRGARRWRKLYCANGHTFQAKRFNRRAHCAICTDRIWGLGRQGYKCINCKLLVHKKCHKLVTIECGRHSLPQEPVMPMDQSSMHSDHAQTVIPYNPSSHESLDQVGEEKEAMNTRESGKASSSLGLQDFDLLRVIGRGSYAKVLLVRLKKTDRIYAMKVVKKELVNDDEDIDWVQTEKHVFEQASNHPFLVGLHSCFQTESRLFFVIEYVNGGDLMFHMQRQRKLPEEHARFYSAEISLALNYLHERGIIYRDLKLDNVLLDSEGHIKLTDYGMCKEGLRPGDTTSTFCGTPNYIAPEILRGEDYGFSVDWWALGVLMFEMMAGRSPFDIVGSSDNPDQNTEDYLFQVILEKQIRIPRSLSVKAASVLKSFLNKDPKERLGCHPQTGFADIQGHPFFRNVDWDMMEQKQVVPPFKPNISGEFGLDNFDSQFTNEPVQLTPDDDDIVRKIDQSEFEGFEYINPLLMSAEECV
The following applies: at 0.1 µM.

The target of experiment [3] is T1, Protein kinase C iota type (Homo sapiens). The conditions noted are these: at 1 µM.
Experiment [4] addresses Protein kinase C theta type (Homo sapiens) (UniProt Q04759). The conditions noted are these: at 0.1 µM.
For experiment [5] the target is unchanged. The conditions noted are these: at 1 µM.
Experiment [6] addresses Protein kinase C beta type (Homo sapiens) (UniProt P05771). The following applies: at 0.1 µM.
The target is the same in experiment [7]. The conditions noted are these: at 1 µM.
For experiment [8], the target named is T2, Serine/threonine-protein kinase D1 (Homo sapiens) (UniProt Q15139).
T2 sequence (whole entry): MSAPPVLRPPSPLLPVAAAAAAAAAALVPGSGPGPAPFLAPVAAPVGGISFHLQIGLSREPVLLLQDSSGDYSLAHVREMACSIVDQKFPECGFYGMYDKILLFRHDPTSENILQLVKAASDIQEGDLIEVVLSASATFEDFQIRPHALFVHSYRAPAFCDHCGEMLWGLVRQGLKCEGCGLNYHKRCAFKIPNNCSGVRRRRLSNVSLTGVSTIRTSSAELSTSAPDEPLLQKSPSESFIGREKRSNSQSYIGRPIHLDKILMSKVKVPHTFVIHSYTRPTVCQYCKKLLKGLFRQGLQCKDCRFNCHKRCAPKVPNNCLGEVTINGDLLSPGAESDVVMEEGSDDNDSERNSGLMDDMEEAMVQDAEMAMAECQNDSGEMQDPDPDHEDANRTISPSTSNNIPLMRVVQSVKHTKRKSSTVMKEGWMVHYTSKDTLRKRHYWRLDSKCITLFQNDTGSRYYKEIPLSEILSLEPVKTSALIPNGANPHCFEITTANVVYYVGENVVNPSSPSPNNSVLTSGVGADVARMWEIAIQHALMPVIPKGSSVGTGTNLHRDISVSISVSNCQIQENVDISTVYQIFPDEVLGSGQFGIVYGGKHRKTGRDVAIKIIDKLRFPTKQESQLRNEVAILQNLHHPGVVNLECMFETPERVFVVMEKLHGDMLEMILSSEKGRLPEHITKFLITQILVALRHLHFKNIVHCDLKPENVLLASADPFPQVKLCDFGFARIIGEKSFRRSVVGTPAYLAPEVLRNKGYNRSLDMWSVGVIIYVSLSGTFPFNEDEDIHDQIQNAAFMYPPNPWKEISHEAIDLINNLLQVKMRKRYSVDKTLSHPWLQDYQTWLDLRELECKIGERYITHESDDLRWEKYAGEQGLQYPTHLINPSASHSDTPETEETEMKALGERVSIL
The following applies: at 0.1 µM.

Experiment [9] concerns the target T2, Serine/threonine-protein kinase D1 (Homo sapiens). The conditions noted are these: at 1 µM.
Experiment [10] has as its target T3, Serine/threonine-protein kinase D2 (Homo sapiens) (UniProt Q9BZL6).
T3 sequence (whole entry): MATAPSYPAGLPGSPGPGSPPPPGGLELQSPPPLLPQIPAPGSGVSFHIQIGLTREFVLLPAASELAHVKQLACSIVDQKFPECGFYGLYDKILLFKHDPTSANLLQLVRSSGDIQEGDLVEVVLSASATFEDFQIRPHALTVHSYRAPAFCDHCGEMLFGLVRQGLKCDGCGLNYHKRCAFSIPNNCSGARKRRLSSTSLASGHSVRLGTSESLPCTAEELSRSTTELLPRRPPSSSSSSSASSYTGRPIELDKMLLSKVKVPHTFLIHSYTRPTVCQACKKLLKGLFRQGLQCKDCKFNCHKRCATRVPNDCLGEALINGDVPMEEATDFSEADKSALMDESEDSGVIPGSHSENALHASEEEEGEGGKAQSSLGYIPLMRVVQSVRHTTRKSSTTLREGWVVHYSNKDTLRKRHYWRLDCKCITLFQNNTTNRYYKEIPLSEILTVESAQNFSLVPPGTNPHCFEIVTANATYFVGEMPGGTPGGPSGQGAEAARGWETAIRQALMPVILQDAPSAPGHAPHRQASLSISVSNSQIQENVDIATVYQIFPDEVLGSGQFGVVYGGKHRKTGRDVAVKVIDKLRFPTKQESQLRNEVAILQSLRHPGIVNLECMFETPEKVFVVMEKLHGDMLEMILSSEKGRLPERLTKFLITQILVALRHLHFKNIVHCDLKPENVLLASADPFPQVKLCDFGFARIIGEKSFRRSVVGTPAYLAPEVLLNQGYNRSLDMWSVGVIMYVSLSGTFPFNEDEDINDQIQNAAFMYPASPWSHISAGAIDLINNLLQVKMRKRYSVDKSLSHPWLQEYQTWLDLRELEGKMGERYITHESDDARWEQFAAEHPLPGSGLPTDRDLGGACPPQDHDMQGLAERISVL
The following applies: at 0.1 µM.

The target in experiment [11] is T3, Serine/threonine-protein kinase D2 (Homo sapiens). The following applies: at 1 µM.
Experiment [12] deals with T4, Serine/threonine-protein kinase D3 (Homo sapiens) (UniProt O94806).
T4 sequence (whole entry): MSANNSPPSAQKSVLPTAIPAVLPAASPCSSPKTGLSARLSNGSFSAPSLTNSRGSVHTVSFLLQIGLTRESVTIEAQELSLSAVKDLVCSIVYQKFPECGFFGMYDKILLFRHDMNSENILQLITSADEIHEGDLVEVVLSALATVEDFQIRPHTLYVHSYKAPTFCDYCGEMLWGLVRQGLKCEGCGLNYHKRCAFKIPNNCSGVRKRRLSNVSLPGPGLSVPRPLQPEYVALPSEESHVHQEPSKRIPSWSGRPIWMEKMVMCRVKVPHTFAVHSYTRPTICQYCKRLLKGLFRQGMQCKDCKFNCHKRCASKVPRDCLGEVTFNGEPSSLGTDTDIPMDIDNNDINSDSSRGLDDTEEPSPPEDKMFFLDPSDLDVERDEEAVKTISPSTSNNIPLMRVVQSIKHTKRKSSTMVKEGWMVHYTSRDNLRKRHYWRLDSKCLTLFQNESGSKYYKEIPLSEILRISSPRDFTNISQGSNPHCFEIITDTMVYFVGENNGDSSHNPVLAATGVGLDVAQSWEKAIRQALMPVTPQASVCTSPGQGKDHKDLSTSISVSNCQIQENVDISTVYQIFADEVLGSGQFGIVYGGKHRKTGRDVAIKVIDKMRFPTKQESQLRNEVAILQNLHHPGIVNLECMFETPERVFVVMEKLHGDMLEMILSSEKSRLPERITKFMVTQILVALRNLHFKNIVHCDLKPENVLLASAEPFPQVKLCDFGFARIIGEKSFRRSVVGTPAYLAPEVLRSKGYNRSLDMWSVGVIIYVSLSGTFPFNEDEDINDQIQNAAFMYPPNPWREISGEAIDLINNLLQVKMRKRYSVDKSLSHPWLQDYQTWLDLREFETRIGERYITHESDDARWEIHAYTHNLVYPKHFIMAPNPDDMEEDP
The following applies: at 0.1 µM.

Experiment [13] has as its target T4, Serine/threonine-protein kinase D3 (Homo sapiens). The following applies: at 1 µM.
Experiment [14] concerns the target T5, cGMP-dependent protein kinase 1 (Homo sapiens) (UniProt Q13976).
T5 sequence (whole entry): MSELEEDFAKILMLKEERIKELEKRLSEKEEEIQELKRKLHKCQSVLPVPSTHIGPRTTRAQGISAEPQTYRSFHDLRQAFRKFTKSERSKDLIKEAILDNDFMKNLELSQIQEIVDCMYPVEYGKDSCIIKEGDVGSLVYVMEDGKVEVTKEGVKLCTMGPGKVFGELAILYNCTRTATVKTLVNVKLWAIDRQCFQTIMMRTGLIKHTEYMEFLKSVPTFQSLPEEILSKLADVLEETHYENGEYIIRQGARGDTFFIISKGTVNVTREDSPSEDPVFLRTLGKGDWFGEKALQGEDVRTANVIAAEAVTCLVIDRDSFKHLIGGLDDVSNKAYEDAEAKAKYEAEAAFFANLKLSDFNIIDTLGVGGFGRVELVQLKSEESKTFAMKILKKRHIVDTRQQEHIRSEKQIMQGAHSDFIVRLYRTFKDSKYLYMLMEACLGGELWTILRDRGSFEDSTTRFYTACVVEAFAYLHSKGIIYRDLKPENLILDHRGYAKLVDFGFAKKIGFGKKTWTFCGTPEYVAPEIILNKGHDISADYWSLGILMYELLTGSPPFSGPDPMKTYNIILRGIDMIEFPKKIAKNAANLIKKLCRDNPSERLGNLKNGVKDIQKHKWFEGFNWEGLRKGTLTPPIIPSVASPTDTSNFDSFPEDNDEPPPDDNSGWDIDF
The following applies: at 0.1 µM.

Experiment [15] has as its target T5, cGMP-dependent protein kinase 1 (Homo sapiens). The conditions noted are these: at 1 µM.
In experiment [16] the target is T6, cGMP-dependent protein kinase 2 (Homo sapiens) (UniProt Q13237).
T6 sequence (whole entry): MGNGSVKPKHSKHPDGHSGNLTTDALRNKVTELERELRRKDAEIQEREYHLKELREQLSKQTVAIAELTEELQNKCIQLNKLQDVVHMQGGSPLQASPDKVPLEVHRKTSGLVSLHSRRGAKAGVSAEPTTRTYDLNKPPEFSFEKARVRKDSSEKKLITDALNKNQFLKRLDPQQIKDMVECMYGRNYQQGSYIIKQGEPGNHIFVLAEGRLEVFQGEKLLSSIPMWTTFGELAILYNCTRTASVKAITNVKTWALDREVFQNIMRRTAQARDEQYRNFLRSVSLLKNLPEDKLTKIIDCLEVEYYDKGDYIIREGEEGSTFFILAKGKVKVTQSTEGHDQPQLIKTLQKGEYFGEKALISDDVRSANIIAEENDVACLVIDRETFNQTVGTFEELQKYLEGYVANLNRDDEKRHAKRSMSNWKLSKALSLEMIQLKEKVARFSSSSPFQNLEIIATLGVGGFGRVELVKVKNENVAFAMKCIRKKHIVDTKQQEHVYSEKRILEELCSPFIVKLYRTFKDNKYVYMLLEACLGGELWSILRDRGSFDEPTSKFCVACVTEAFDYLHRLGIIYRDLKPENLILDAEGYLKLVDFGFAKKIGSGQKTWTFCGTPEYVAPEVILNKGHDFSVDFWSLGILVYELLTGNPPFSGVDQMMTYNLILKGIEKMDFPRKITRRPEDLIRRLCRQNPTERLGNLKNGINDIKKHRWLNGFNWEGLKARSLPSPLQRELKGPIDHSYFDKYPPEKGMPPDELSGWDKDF
The conditions noted are these: at 0.1 µM.

Experiment [17] concerns the target T6, cGMP-dependent protein kinase 2 (Homo sapiens). The following applies: at 1 µM.
Experiment [18] has as its target T7, cAMP-dependent protein kinase catalytic subunit PRKX (Homo sapiens) (UniProt P51817).
T7 sequence (whole entry): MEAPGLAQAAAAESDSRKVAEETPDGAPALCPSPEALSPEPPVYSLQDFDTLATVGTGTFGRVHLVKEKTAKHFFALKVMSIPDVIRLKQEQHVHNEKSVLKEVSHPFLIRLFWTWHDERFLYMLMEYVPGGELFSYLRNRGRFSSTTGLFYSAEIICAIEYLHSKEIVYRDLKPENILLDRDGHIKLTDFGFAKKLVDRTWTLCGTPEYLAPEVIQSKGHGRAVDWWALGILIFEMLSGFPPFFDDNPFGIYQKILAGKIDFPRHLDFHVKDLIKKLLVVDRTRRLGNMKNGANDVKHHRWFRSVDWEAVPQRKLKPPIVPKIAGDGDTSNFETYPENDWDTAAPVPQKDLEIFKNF
The conditions noted are these: at 0.1 µM.

The target of experiment [19] is T7, cAMP-dependent protein kinase catalytic subunit PRKX (Homo sapiens). The conditions noted are these: at 1 µM.
Experiment [20] has as its target Rho-associated protein kinase 1 (Homo sapiens) (UniProt Q13464). The conditions noted are these: at 0.1 µM.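 Note: values are mean percent inhibition of ROCK1.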

Chain of Protein kinase C beta type (Homo sapiens) (P05771 2-671 limits assumed): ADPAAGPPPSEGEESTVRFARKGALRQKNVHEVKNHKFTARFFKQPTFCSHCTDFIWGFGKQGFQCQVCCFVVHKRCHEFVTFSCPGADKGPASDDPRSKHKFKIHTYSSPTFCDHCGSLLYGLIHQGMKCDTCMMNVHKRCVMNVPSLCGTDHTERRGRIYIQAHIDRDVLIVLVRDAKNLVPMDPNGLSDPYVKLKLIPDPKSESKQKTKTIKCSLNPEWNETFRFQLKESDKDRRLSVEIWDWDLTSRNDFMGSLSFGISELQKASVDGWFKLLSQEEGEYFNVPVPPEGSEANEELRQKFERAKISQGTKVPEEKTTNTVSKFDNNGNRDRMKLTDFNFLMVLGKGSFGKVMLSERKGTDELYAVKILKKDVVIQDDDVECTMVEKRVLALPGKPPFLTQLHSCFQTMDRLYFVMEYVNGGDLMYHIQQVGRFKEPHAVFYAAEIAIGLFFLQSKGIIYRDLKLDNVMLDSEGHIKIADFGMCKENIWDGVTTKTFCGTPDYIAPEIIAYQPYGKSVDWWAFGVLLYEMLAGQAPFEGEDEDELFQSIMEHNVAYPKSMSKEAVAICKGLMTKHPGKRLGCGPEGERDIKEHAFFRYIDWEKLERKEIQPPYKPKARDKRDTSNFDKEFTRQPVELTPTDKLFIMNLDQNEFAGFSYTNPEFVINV
Chain of Protein kinase C theta type (Homo sapiens) (Q04759 whole entry, looked up): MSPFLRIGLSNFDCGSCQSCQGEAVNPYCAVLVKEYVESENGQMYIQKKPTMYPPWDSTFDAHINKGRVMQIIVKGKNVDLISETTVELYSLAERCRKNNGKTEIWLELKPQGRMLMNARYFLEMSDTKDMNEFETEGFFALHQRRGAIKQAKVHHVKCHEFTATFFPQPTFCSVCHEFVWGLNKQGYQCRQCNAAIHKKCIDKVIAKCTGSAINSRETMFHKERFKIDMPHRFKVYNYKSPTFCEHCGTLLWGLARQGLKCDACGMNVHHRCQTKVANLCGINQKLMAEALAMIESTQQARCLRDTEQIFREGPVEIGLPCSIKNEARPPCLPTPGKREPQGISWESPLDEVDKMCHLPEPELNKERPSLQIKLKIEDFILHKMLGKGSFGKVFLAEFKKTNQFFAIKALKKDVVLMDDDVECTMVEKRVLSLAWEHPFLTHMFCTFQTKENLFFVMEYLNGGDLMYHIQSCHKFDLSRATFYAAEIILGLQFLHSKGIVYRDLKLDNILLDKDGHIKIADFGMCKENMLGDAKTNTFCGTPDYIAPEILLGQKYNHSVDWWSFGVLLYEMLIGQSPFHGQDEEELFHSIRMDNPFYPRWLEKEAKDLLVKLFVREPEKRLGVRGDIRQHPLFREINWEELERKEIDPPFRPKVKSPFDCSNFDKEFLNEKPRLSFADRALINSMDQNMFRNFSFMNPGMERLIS
Chain of Rho-associated protein kinase 1 (Homo sapiens) (Q13464 2-1354 limits assumed): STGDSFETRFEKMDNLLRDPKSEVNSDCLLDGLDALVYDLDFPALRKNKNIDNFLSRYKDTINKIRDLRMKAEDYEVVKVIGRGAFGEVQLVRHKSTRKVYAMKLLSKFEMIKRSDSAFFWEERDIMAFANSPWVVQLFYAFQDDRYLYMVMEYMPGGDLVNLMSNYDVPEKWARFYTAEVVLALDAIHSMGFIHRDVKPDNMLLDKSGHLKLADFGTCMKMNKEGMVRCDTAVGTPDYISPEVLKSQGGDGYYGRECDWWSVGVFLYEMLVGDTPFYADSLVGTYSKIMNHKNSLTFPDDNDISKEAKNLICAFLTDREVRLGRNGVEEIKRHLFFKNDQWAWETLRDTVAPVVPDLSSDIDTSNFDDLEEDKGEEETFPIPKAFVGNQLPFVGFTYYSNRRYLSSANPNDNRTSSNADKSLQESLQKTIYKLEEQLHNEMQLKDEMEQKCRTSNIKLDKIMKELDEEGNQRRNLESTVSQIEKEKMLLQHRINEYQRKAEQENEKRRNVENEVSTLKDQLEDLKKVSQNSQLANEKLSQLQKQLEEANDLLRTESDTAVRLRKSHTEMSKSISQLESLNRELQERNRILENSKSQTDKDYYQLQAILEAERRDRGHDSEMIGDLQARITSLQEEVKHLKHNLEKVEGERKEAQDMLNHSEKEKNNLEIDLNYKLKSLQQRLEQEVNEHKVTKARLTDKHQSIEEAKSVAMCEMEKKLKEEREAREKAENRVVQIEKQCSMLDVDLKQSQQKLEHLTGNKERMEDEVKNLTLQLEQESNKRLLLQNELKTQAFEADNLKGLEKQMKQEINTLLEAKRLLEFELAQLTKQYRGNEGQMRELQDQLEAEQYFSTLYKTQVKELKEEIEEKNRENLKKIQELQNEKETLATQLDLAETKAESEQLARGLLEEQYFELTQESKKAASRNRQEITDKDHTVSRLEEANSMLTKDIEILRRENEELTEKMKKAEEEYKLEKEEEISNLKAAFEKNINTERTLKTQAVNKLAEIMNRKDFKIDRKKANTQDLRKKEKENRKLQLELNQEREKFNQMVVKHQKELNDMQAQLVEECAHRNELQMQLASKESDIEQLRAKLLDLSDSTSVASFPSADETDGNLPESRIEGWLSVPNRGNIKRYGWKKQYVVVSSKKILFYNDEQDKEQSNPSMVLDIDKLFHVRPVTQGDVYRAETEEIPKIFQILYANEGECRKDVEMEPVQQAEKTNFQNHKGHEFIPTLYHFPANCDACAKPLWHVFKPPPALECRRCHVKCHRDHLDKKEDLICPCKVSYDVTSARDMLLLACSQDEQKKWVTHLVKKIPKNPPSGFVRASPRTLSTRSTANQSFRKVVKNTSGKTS

`Fc1cccc(COc2ccc(Nc3ncncc3C#Cc3ccccc3)cc2Cl)c1`: the inhibition in experiment [1] worked out at 4.55%; in [2], 1.11%; in experiment [3] it was 0.75%; in experiment [4] it was 3.42%; in experiment [5] it was 4.89%; in experiment [6] it was 0.66%. Moreover, the inhibition in [7] worked out at 1.48%; in experiment [8] it was 4.73%; in [9], 7.41%; in [10] it was 5.16%; in experiment [11], 6.54%; in experiment [12] it was 6.12%. The inhibition came to 5.73% in [13]; 3.8% in [14]; 4.39% in experiment [15]; 3.39% in experiment [16]; 3.87% in experiment [17]; 2.56% in experiment [18]. The inhibition in [19] came out at 5.39%; in experiment [20] it was 1.15%.
For `COc1cc(Nc2ncc(-c3ccccc3)o2)cc(OC)c1`, the inhibition in experiment [1] stood at 2.55%; in experiment [2] it was 2.88%; in experiment [3] it was 3.11%; in [4] it was 2.43%; in experiment [5], 3.38%; in experiment [6], 0.78%. Also, the inhibition in [7] is 2.17%; in experiment [8], 4.12%; in [9] it was 5.16%; in experiment [10] it was 3.39%; in [11], 1.86%; in experiment [12], 5.05%. Moreover, the inhibition worked out at 4.51% in experiment [13]; 1.76% in experiment [14]; 1.96% in experiment [15]; 1.74% in experiment [16]; 2.19% in experiment [17]; 0.91% in [18]. In addition, the inhibition amounted to 4.53% in experiment [19] and 2.5% in experiment [20].

By inhibition is commonly meant the share of the control response that was lost under treatment. Lower therefore signals a weak effect.
